Results taken from PubChem BioAssay (NCI).
About 83,000 compounds went through this panel and 20% of them were active in at least one assay; those are over-represented in the sample as a whole.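 The endpoint reported here, percent growth, reads 100 for growth as untreated, 0 for no net growth and -100 for all cells dead.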 The source made the active and inactive calls.

What follows are molecules tested on PC-3 prostate (assay: NCI-60 one-dose screen, 48 h (100 = growth as untreated, 0 = no growth, -100 = all killed)). Details: 10 µM unless noted.
Experimental: Growth inhibition of the PC-3 human tumor cell line is measured as a screen for anti-cancer activity. Cells are grown in 96 well plates and exposed to the test compound for 48 hours. Compounds are tested at a single concentration, which is 10^-5 M for most compounds. The reported endpoint is percent growth (GI% or GIPRCNT), where numbers from 0 - 100% represent growth inhibition, and numbers from -100% - 0 represent cell death. For example, a value of 40 represents 60% growth inhibition. A value of 0 means no net growth occurred over the course of the experiment. A value of -40 indicates 40% of cells at the beginning of the experiment died by the end of the experiment. A value of -100 means all cells are dead at the end of the experiment.
NCI-60 Human Tumor Cell Lines Screen was performed using the standard one-dose NCI protocol, which is described in more detail at https://dtp.cancer.gov/discovery_development/nci-60/default.htm.
Compounds with GIPRCNT values below 10 were considered active. Activity score was based on GIPRCNT using the following formula: […]
Score is 0 for GIPRCNT values of 100 or above, 50 for GIPRCNT values of 0, and 100 for GIPRCNT values of -100.

| Structure (SMILES) | growth |
| --- | --- |
| Oc1ccc(N=Cc2ccc(OCc3ccccc3)cc2)cc1 | 92.5% (inactive) |
| CN1CCCN(C(c2ccccc2)c2ccc(Cl)cc2)CC1 (stereo not given) | 86.5% (inactive) |
| O=C1NC(=O)C(c2ccccc2)O1 (stereo not given) | 102% (inactive) |
| O=S(Cc1ccccc1)/C(=C/NC(=S)Nc1ccccc1)c1ccccc1 (stereo not given) | 95.4% (inactive) |
| COc1nc2ccccc2s1 | 89.1% (inactive) |
| CC(C)OCC(CCl)OC(=O)Nc1ccccc1 (stereo not given) | 98.8% (inactive) |
| O=[n+]1ccn([O-])c2ccccc21 | 92.1% (inactive) |
| N#C/C(=C\NC(=S)N=Nc1c(O)[nH]c2ccccc12)c1nc2ccccc2s1 | 86.1% (inactive) |
| CC(CCC#N)(CCC#N)C(=O)c1ccccc1 | 87.8% (inactive) |
| COc1cc(CC#N)c([N+](=O)[O-])cc1OC | 101% (inactive) |
| NNC(=O)N/N=C1\C(=O)N(c2nccs2)C(=O)C(=O)C1c1nc2ccccc2s1 (stereo not given) | 82.6% (inactive) |
| C=COC(=O)CCOCC(CC)CCCC (stereo not given) | 98.2% (inactive) |
| CC(c1ccccc1)N1C(=O)CSC1=S (stereo not given) | 45.2% (inactive) |
| Cn1c(=O)c2[nH]c(CC(=O)O)nc2n(C)c1=O | 96.8% (inactive) |
| O=C1NCC2CCCC1C2 (stereo not given) | 114% (inactive) |
| Cc1ccc(C)c(CCO)c1 | 95.5% (inactive) |
| C=CCc1cc(OC)c(O)c(OC)c1 | 95.4% (inactive) |
| CCN(CC)CCCC(C)NC(=S)N/N=C(\C)c1ccccn1 (stereo not given) | 41.1% (inactive) |
| CCOC(C=O)OCC | 95.1% (inactive) |
| O=C(c1ccccc1O)N1CCCC1 | 84.4% (inactive) |

| Structure (SMILES) | growth |
| --- | --- |
| O=[N+]([O-])c1c(Cl)ncnc1Cl | 90.3% (inactive) |
| CCNc1ncnc2[nH]ncc12 | 94.6% (inactive) |
| CCN1CCCC(N2c3ccccc3Sc3ccccc32)C1 (stereo not given) | 97.4% (inactive) |
| Cc1ccc2nc(-c3ccc(N=Cc4ccccc4O)cc3)sc2c1 | 85.4% (inactive) |
| CC(=O)NC(CCc1ccc(Cl)c(Cl)c1)c1cccc(O)c(=O)c1 (stereo not given) | 38.9% (inactive) |
| CCOc1ccc(C(=O)NCC(C)C)cc1 | 98.1% (inactive) |
| Oc1cc2ccccc2c(-c2c(O)c(O)cc3ccccc23)c1O | 14.7% (inactive) |
| NCC(O)C(O)C(O)C(O)CO (stereo not given) | 81.4% (inactive) |
| Nc1nnc2cc(F)ccc2n1 | 96.6% (inactive) |
| CCOC(=O)CO | 101% (inactive) |
| Nc1nc(Cl)cc(Cl)n1 | 98.5% (inactive) |
| CCCCCC#CC(=O)O | 98.2% (inactive) |
| C=CC(C)C(C)(C)O (stereo not given) | 100% (inactive) |
| O=C(CCCl)OCCOc1ccccc1 | 95.9% (inactive) |
| O=C1CSc2ccccc2N1 | 93.1% (inactive) |
| O=C(NCc1ccco1)Nc1cccc2c(NC(=O)NCc3ccco3)cccc12 | 42.9% [100 µM] (inactive) |
| O=C(N/N=C\c1ccc(Cl)cc1Cl)c1ccncc1 | 94% (inactive) |
| CCN(CC)CCOC(=O)Nc1c(C(C)C)cccc1C(C)C | 95.5% (inactive) |
| Cc1ccc[n+](CCC(N)=O)c1 | 86.1% (inactive) |
| CCOC(=O)C(=O)CC(=O)c1ccccc1 | 89.4% (inactive) |
